Reference: PubChem BioAssay (Tox21)
Records with an inconclusive call do not appear. Activity calls are given as the source filed them. Unless noted, calls follow the shape of the dose curve; as a rule, active = well fitted curve in the direction sought with a large enough effect in the repeat runs; inconclusive = weak or mixed curves; inactive = no such curve, though single readings can be large; an effect the other way counts as inactive or inconclusive.

Legend:
[1] = qHTS assay to identify small molecule antagonists of the estrogen related receptor signaling pathway with the pleiotropic PPARgamma coactivator (PGC) from Tox21 10K library - cell viability counter screen (AID 1224840; active = well fitted cell-killing curve with a large enough effect in the repeat runs, not every such curve was filed as active; also: nearly all actives have a fitted effect of over 40% in size)
Procedure, shortened: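 Here the PGC/ERR cells serve as a cytotoxicity control: they are exposed to compounds for 17.5 hours at 37 C, and live-cell signal is quantified using CellTiter-Fluor fluorescence.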

[2] = target: Thyrotropin receptor (Homo sapiens) (UniProt P16473); experiment: qHTS assay to identify small molecule agonists of the thyroid stimulating hormone receptor (TSHR) signaling pathway (AID 1224843; calls by dose curve; also: nearly all actives have a fitted effect of over 45% in size)
Procedure, shortened: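 Screening of the Tox21 10K collection used HEK293 cells engineered with TSHR at 800 cells per well. After a 30-min room-temperature compound exposure, HTRF cAMP reagents were added and fluorescence recorded 1 h later.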

[3] = qHTS assay to identify small molecule agonists of the hypoxia (HIF-1) signaling pathway - cell viability counter screen (AID 1224844; calls by dose curve; also: nearly all actives have a fitted effect of over 50% in size)
Procedure, shortened: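 Multiplexed with the HRE beta-lactamase assay, this viability read used CellTiter-Glo luminescence (30 min, RT) on HRE-bla ME-180 cells treated 17 hrs with compounds in 0.5% dialyzed FBS medium.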

[4] = qHTS assay to identify small molecule agonists of H2AX (AID 1224845; active = well fitted activation curve with a large enough effect in the signal ratio in the repeat runs, not every such curve was filed as active; the % refers to the signal ratio)
Procedure, shortened: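 Phospho-H2AX Ser139 measured by HTRF (ex 320 nm; em 665 and 620 nm) after 24 hr antibody incubation. Compounds, 15 concentrations, 0.76% DMSO, were applied to CHO-K1 cells for 3hr at 37C before lysis.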

[5] = qHTS assay to identify small molecule agonists of the hypoxia (HIF-1) signaling pathway (AID 1224846; active = well fitted activation curve with a large enough effect in the signal ratio in the repeat runs, not every such curve was filed as active; the % refers to the signal ratio)
Procedure, shortened: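 Hypoxia-pathway activation was scored as increased beta-lactamase from an HRE-controlled reporter in ME-180 cells; plated at 2,000 cells per well with 0.5% dialyzed FBS, they were exposed 17 hrs to compounds and then given CCF4-AM.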

[6] = qHTS assay to identify small molecule agonists of H2AX - cell viability counter screen (AID 1224847; calls by dose curve;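 also: wild-type CHO-K1 cells; top concentration of the series differs between compounds; nearly all actives have a fitted effect of over 30% in size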)
Procedure, shortened: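 Counter-screen for viability: CellTiter-Glo ATP luminescence read after 3 h compound treatment (15-point titration, 0.76% DMSO final) of CHO-K1 cells at 37C, with 30 min room-temperature reagent incubation.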

[7] = qHTS RealTime-Glo MT Cell Viability Assay in HepG2 cells - 24 hour (AID 1224867); also: nearly all actives have a fitted effect of over 50% in size
Procedure, shortened: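 Viability was tracked continuously by NanoLuc luminescence from prosubstrate reduced by living HepG2 cells, at successive time points over 40 h of compound exposure. Cells with reagent were preincubated 5 h at 37 °C before compound addition.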

[8] = qHTS RealTime-Glo MT Cell Viability Assay in HEK293 cells - 32 hour (AID 1224868); also: top concentration of the series differs between compounds; nearly all actives have a fitted effect of over 50% in size
Procedure, shortened: (§1)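 Viability tracked continuously by luminescence as live cells reduce a prosubstrate for NanoLuc; HEK293 cells preincubated 5 h, compound-treated at 37 C, and read at 0, 8, 16, 24, 32 and 40 h.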

[9] = A CellTox Green Cytotoxicity Assay to monitor cytotoxicity in HEK293 cells - 0 hour (AID 1224869); also: nearly all actives have a fitted effect of over 50% in size
Procedure, shortened: (§2)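 Seeding of HEK293 cells together with cytotoxicity dye preceded a 5 h incubation at 37 C/5% CO2. Test compounds in DMSO were then added and fluorescence monitored across 40 h.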

[10] = qHTS RealTime-Glo MT Cell Viability Assay in HepG2 cells - 40 hour (AID 1224870); also: nearly all actives have a fitted effect of over 50% in size
Procedure, shortened: (§3)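 Real-time viability: cells seeded at 600 per well together with NanoLuc and cell-permeant prosubstrate, compounds added after 5 h incubation. Luminescence tracked at 0, 8, 16, 24, 32 and 40 h of exposure.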

[11] = A CellTox Green Cytotoxicity Assay to monitor cytotoxicity in HEK293 cells - 40 hour (AID 1224871); also: nearly all actives have a fitted effect of over 45% in size
Procedure, shortened: as §2

[12] = qHTS RealTime-Glo MT Cell Viability Assay in HEK293 cells - 16 hour (AID 1224872)
Procedure, shortened: as §1

[13] = qHTS RealTime-Glo MT Cell Viability Assay in HepG2 cells - 8 hour (AID 1224873); also: nearly all actives have a fitted effect of over 55% in size
Procedure, shortened: as §3

[14] = qHTS RealTime-Glo MT Cell Viability Assay in HEK293 cells - 40 hour (AID 1224874); conditions: RealTime-Glo luminescence; max response: stronger effect = lower value; also: nearly all actives have a fitted effect of over 50% in size
Procedure, shortened: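 Tox21 screen in HEK293 using RealTime-Glo MT chemistry, with cells and reagent co-dispensed. Luminescence proportional to viable cell number was captured at intervals during 40 h compound exposure at 37 C.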

[15] = A CellTox Green Cytotoxicity Assay to monitor cytotoxicity in HEK293 cells - 24 hour (AID 1224875); also: series mostly up to about 77 µM; nearly all actives have a fitted effect of over 45% in size
Procedure, shortened: as §2

[16] = A CellTox Green Cytotoxicity Assay to monitor cytotoxicity in HepG2 cells - 16 hour (AID 1224876); also: nearly all actives have a fitted effect of over 45% in size
Procedure, shortened: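 Nonlytic assay: viable cells exclude the dye, so fluorescence scales with cell death. HepG2 at 600 cells/well, compounds added after 5 h, signal read across 40 h.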
% is scaled to controls: 0 for no effect and ±100 for the full control effect.

Sequence of Thyrotropin receptor (Homo sapiens) (P16473 whole entry, looked up): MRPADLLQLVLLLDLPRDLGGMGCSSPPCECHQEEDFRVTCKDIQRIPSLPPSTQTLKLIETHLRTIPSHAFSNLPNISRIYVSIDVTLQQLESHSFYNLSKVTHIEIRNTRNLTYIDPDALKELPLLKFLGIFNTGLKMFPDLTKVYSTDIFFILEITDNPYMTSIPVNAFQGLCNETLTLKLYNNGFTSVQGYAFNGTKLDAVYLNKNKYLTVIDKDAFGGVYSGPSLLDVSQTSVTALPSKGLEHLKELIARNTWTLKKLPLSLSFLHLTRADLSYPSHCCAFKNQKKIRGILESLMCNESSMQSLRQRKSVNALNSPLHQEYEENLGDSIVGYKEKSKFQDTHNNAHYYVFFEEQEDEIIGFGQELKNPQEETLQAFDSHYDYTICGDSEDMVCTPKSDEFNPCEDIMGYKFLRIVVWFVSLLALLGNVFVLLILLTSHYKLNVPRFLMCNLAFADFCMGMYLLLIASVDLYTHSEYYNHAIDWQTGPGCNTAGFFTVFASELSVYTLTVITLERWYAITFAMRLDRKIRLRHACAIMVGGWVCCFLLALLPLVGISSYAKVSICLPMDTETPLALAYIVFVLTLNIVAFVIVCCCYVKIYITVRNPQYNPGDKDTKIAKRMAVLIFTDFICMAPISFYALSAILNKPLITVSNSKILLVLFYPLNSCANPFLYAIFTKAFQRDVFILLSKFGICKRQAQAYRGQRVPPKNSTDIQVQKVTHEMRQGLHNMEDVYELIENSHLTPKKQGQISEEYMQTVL

CCCCOC(=O)C(C)O (configuration not stated)
inactive: outcome [1] | outcome [2] | outcome [3] | outcome [4] | outcome [5] | outcome [6] | outcome [7] | Potency [8] | Potency [9] | outcome [10] | Potency [11] | Potency [12] | outcome [13] | max response [14] 11.1% | Potency [15] | Potency [16]

CC(=O)OC(C)=O
inactive: outcome [1] | outcome [2] | outcome [3] | outcome [4] | outcome [5] | outcome [6] | outcome [7] | Potency [8] | Potency [9] | outcome [10] | Potency [11] | Potency [12] | outcome [13] | max response [14] 9.5% | Potency [16]

O=C(O)[C@H](O)c1ccccc1
inactive: outcome [1] | outcome [2] | outcome [3] | outcome [4] | outcome [5] | outcome [6] | outcome [7] | Potency [8] | Potency [9] | outcome [10] | Potency [11] | Potency [12] | outcome [13] | max response [14] 0.819% | Potency [15] | Potency [16]

C[C@]12CCC(=O)C=C1CC[C@H]1[C@@H]3CC[C@](O)(C(=O)CO)[C@@]3(C)C[C@H](O)[C@@]12F
inactive: outcome [1] | outcome [2] | outcome [3] | outcome [4] | outcome [5] | outcome [6] | outcome [7] | Potency [8] | Potency [9] | outcome [10] | Potency [11] | Potency [12] | outcome [13] | max response [14] -26.1% | Potency [15] | Potency [16]

COC(=O)c1cc(Cl)cc(Cl)c1
inactive: outcome [1] | outcome [2] | outcome [3] | outcome [4] | outcome [5] | outcome [6] | outcome [7] | Potency [8] | Potency [9] | outcome [10] | Potency [11] | Potency [12] | outcome [13] | max response [14] -0.635% | Potency [15] | Potency [16]

C/C=C(\C)C(C)=O
inactive: outcome [1] | outcome [2] | outcome [3] | outcome [4] | outcome [5] | outcome [6] | outcome [7] | Potency [8] | Potency [9] | outcome [10] | Potency [11] | Potency [12] | outcome [13] | max response [14] 0.603% | Potency [15] | Potency [16]

CC(=O)O[C@@H]1CC2CCC1(C)C2(C)C (some centres not stated)
inactive: outcome [1] | outcome [2] | outcome [3] | outcome [4] | outcome [5] | outcome [6] | outcome [7] | Potency [8] | Potency [9] | outcome [10] | Potency [11] | Potency [12] | outcome [13] | max response [14] 5.83% | Potency [16]

COc1ccc2c(c1)c1c3n2CCN(C)C3=NCC1
inactive: outcome [1] | outcome [2] | outcome [3] | outcome [4] | outcome [5] | outcome [6] | outcome [7] | Potency [8] | Potency [9] | outcome [10] | Potency [11] | Potency [12] | outcome [13] | max response [14] 17.6% | Potency [15] | Potency [16]

CC1(C)Cc2cccc(N)c2O1
inactive: outcome [1] | outcome [2] | outcome [3] | outcome [4] | outcome [5] | outcome [6] | outcome [7] | Potency [8] | Potency [9] | outcome [10] | Potency [11] | Potency [12] | outcome [13] | max response [14] 1.5% | Potency [15] | Potency [16]

CCOC(CN1CCN(CC(C)C(=O)c2ccccc2)CC1)c1ccccc1 (configuration not stated)
inactive: viability change, negative = cytotoxic [1] -2.82% [at 19 µM] | activation [2] -4.32% [at 19 µM] | activity change, negative = cytotoxicity [3] 0.0048% [at 15.8 µM] | activation (H2AX phosphorylation) [4] -1.86% [at 31.6 µM] | activation [5] 1.68% [at 15.8 µM] | activity change, negative = cytotoxicity [6] -1.65% [at 31.6 µM] | activity change, negative = cytotoxicity [7] -0.414% [at 15.8 µM] | activity change, negative = cytotoxic [8] -29.5% [at 15.8 µM] | cytotoxicity [9] -3.29% [at 15.8 µM] | activity change, negative = cytotoxic [10] 0.0501% [at 15.8 µM] | cytotoxicity increase [11] -2.53% [at 15.8 µM] | viability change, negative = cytotoxic [13] -2.57% [at 15.8 µM] | max response [14] -27.6% | activity change [15] -4.62% [at 15.8 µM, stronger effect = higher value] | cytotoxicity increase [16] -21.5% [at 15.8 µM]

O=C(CN1CCNCC1)NC1CCCCC1
inactive: outcome [1] | outcome [2] | outcome [3] | outcome [4] | outcome [5] | outcome [6] | outcome [7] | Potency [8] | Potency [9] | outcome [10] | Potency [11] | Potency [12] | outcome [13] | max response [14] 0.0212% | Potency [15] | Potency [16]

N[C@@H](Cc1ccc(O)cc1)C(=O)O
inactive: viability change, negative = cytotoxic [1] 3.49% [at 8.39 µM] | activation [2] 8.55% [at 8.39 µM] | activity change, negative = cytotoxicity [3] 2.31% [at 6.97 µM] | activation (H2AX phosphorylation) [4] 0.078% [at 14 µM] | activation [5] -0.522% [at 7.01 µM] | activity change, negative = cytotoxicity [6] 5.12% [at 14 µM] | activity change, negative = cytotoxicity [7] -0.685% [at 6.97 µM] | activity change, negative = cytotoxic [8] -0.171% [at 6.97 µM] | cytotoxicity [9] 1.14% [at 6.97 µM] | activity change, negative = cytotoxic [10] 1.47% [at 6.97 µM] | cytotoxicity increase [11] -0.009% [at 6.97 µM] | activity change, negative = cytotoxicity [12] 0.747% [at 6.97 µM] | viability change, negative = cytotoxic [13] 0.728% [at 6.97 µM] | max response [14] -1.3% | activity change [15] 2.02% [at 6.97 µM, stronger effect = higher value] | cytotoxicity increase [16] -12.3% [at 6.97 µM]

CC(=O)O[Si](C)(OC(C)=O)OC(C)=O
inactive: outcome [1] | outcome [2] | outcome [3] | outcome [4] | outcome [5] | outcome [6] | outcome [7] | Potency [8] | Potency [9] | outcome [10] | Potency [11] | Potency [12] | outcome [13] | max response [14] 7.61% | Potency [15] | Potency [16]

C=CCCCCCCCC
inactive: outcome [1] | outcome [2] | outcome [3] | outcome [4] | outcome [5] | outcome [6] | outcome [7] | Potency [8] | Potency [9] | outcome [10] | Potency [11] | Potency [12] | outcome [13] | max response [14] 1.11% | Potency [15] | Potency [16]

CCCc1ccc(O)cc1
inactive: outcome [1] | outcome [2] | outcome [3] | outcome [4] | outcome [5] | outcome [6] | outcome [7] | Potency [8] | Potency [9] | outcome [10] | Potency [11] | Potency [12] | outcome [13] | max response [14] 6.55% | Potency [15] | Potency [16]
